# Laboratory results reported in PubChem BioAssay AID1159580 (chemical genetic matrix, 2015).
# In all, about 5,500 compounds went through this assay and about 2,000 (36%) were called active. About 18% were inconclusive and are not listed. Some of the results follow. Values without a mark were called inactive. Cut-off read from the data, not from the text of the source: active = normalized growth mostly below about 0.91 (no sharp cut-off); inconclusive = no clear call, values can overlap the other calls; inactive = mostly above about 0.92.
# Assay: chemical genetic growth profiling, strain panel (AID 1159580);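 note: tested at 20 µM; growth read once vehicle control cultures reached saturation at 30 °C; 1 = growth at the plate median or of vehicle wells; lower values mean less growth of the strain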
# Conditions: S. cerevisiae deletion strains, growth OD
smiles,measurement,setting,value
O=C1c2cccc3c(Sc4ccccc4)ccc(c23)C(=O)N1NCCO,normalized growth,"locus YAR019C, strain CDC15, active compounds read low",0.921
same,normalized growth,"locus YBL105C, strain PKC1, active compounds read low",0.926
same,normalized growth,"locus YBR135W, strain CKS1, active compounds read low",0.92
same,normalized growth,"locus YBR136W, strain MEC1, active compounds read low",0.929
same,normalized growth,"locus YBR160W, strain CDC28, active compounds read low",0.922
same,normalized growth,"locus YDL017W, strain CDC7, active compounds read low",0.929
same,normalized growth,"locus YDL028C, strain MPS1, active compounds read low",0.924
same,normalized growth,"locus YDL101C, strain DUN1, active compounds read low",0.916
same,normalized growth,"locus YDL108W, strain KIN28, active compounds read low",0.929
same,normalized growth,"locus YDL132W, strain cdc53, active compounds read low",0.941
same,normalized growth,"locus YDL214C, strain PRR2, active compounds read low",0.861
same,normalized growth,"locus YDR052C, strain DBF4, active compounds read low",0.941
same,normalized growth,"locus YDR054C, strain cdc34, active compounds read low",0.936
same,normalized growth,"locus YDR226W, strain ADK1, active compounds read low",0.952
same,normalized growth,"locus YDR477W, strain SNF1, active compounds read low",0.853
same,normalized growth,"locus YER123W, strain YCK3, active compounds read low",0.855
same,normalized growth,"locus YER133W, strain GLC7, active compounds read low",0.908
same,normalized growth,"locus YFL009W, strain cdc4, active compounds read low",0.912
same,normalized growth,"locus YFL029C, strain CAK1, active compounds read low",0.911
same,normalized growth,"locus YFR003C, strain YPI1, active compounds read low",0.923
same,normalized growth,"locus YFR019W, strain FAB1, active compounds read low",0.897
same,normalized growth,"locus YFR028C, strain CDC14, active compounds read low",0.938
same,normalized growth,"locus YGR040W, strain KSS1, active compounds read low",0.859
same,normalized growth,"locus YGR052W, strain FMP48, active compounds read low",0.83
same,normalized growth,"locus YGR092W, strain DBF2, active compounds read low",0.734
same,normalized growth,"locus YHR030C, strain SLT2, active compounds read low",0.577 (active)
same,normalized growth,"locus YHR079C, strain IRE1, active compounds read low",0.84
same,normalized growth,"locus YHR082C, strain KSP1, active compounds read low",0.8
same,normalized growth,"locus YHR205W, strain SCH9, active compounds read low",0.857
same,normalized growth,"locus YIL147C, strain SLN1, active compounds read low",0.921
same,normalized growth,"locus YJL095W, strain BCK1, active compounds read low",0.771
same,normalized growth,"locus YJL128C, strain PBS2, active compounds read low",0.816
same,normalized growth,"locus YJL157C, strain FAR1, active compounds read low",0.896
same,normalized growth,"locus YJR016C, strain ILV3, active compounds read low",0.921
same,normalized growth,"locus YJR066W, strain TOR1 (second series), active compounds read low",0.93
same,normalized growth,"locus YJR066W, strain TOR1, active compounds read low",0.805
same,normalized growth,"locus YKL048C, strain ELM1, active compounds read low",0.831
same,normalized growth,"locus YKL067W, strain YNK1, active compounds read low",0.861
same,normalized growth,"locus YKL101W, strain HSL1, active compounds read low",0.804
same,normalized growth,"locus YKL193C, strain SDS22, active compounds read low",0.912
same,normalized growth,"locus YKL203C, strain TOR2, active compounds read low",0.887
same,normalized growth,"locus YLR113W, strain HOG1, active compounds read low",0.771 (active)
same,normalized growth,"locus YLR133W, strain CKI1, active compounds read low",0.844
same,normalized growth,"locus YLR403W, strain SFP1, active compounds read low",0.863
same,normalized growth,"locus YML070W, strain DAK1, active compounds read low",0.857
same,normalized growth,"locus YMR001C, strain CDC5, active compounds read low",0.914
same,normalized growth,"locus YMR205C, strain PFK2 (second series), active compounds read low",0.854
same,normalized growth,"locus YMR277W, strain FCP1, active compounds read low",0.904
same,normalized growth,"locus YNL006W, strain LST8, active compounds read low",0.931
same,normalized growth,"locus YNL020C, strain ARK1, active compounds read low",0.814
same,normalized growth,"locus YNL161W, strain CBK1, active compounds read low",0.927
same,normalized growth,"locus YNL183C, strain NPR1, active compounds read low",0.784
same,normalized growth,"locus YNL207W, strain RIO2, active compounds read low",0.922
same,normalized growth,"locus YNL222W, strain SSU72, active compounds read low",0.921
same,normalized growth,"locus YNL307C, strain MCK1 (second series), active compounds read low",0.834
same,normalized growth,"locus YOL078W, strain AVO1, active compounds read low",0.911
same,normalized growth,"locus YOL136C, strain PFK27, active compounds read low",0.853
same,normalized growth,"locus YOR061W, strain CKA2, active compounds read low",0.877
same,normalized growth,"locus YOR119C, strain RIO1, active compounds read low",0.936
same,normalized growth,"locus YOR231W, strain MKK1, active compounds read low",0.845
same,normalized growth,"locus YOR329C, strain SCD5, active compounds read low",0.93
same,normalized growth,"locus YPL031C, strain PHO85, active compounds read low",0.837
same,normalized growth,"locus YPL153C, strain RAD53, active compounds read low",0.82
same,normalized growth,"locus YPL204W, strain HRR25, active compounds read low",0.837
same,normalized growth,"locus YPL209C, strain IPL1, active compounds read low",0.923
same,normalized growth,"locus YPL256C, strain CLN2, active compounds read low",0.757 (active)
same,normalized growth,"locus YPR025C, strain CCL1, active compounds read low",0.926
same,normalized growth,"locus YPR106W, strain ISR1, active compounds read low",0.915
same,normalized growth,"locus YPR111W, strain DBF20, active compounds read low",0.957
same,normalized growth,"strain NNK1, active compounds read low",0.897
same,normalized growth,"strain TSCII, active compounds read low",0.917
C[N+]1(C)CCOC(O)(c2ccc(-c3ccc(C4(O)C[N+](C)(C)CCO4)cc3)cc2)C1 (stereo unspecified),normalized growth,"locus YAL040C, strain CLN3, active compounds read low",1.09
same,normalized growth,"locus YCL061C, strain MRC1 (second series), active compounds read low",0.993
same,normalized growth,"locus YDR150W, strain NUM1, active compounds read low",0.99
same,normalized growth,"locus YDR363W, strain ESC2, active compounds read low",1.02
same,normalized growth,"locus YER002W, strain NOP16, active compounds read low",1
same,normalized growth,"locus YGR078C, strain PAC10, active compounds read low",1.01
same,normalized growth,"locus YMR263W, strain SAP30, active compounds read low",1
same,normalized growth,"locus YMR307W, strain GAS1, active compounds read low",0.993
same,normalized growth,"locus YNL153C, strain GIM3, active compounds read low",1.05
same,normalized growth,"locus YNL175C, strain NOP13, active compounds read low",1
same,normalized growth,"locus YNL197C, strain WHI3, active compounds read low",1.01
same,normalized growth,"locus YNL224C, strain SQS1, active compounds read low",1
same,normalized growth,"locus YOR083W, strain WHI5 (second series), active compounds read low",1.02
same,normalized growth,"locus YPL055C, strain LGE1, active compounds read low",0.971
same,normalized growth,"locus YPL241C, strain CIN2, active compounds read low",1
